This is an account of results in PubChem BioAssay (EPA / NIEHS).

Records with an inconclusive call do not appear. Activity calls are given as the source filed them. How the source made its calls: active means hit-call score of the fitted dose curve at least 0.9, where 1 is the maximum; inconclusive means response in the unintended direction; inactive means score below 0.9.

Chain of human Peroxisome Proliferator-activated Receptor alpha (PPARa), PPARA (gene 5465) (Q07869 whole entry, looked up): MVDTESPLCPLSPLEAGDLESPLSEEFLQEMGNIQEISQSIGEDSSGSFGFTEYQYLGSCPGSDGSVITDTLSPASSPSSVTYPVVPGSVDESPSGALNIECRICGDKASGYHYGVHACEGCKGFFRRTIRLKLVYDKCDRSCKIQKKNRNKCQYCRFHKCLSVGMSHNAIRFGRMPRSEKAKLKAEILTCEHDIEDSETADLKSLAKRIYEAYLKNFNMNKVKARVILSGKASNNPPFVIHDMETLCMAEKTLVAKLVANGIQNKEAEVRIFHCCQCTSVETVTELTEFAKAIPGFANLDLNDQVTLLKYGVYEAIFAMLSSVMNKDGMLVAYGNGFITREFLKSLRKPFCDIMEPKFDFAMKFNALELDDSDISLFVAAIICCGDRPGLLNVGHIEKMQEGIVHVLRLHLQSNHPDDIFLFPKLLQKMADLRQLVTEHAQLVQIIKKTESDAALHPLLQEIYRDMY

The target of the assay is human Peroxisome Proliferator-activated Receptor alpha (PPARa), PPARA (gene 5465) (UniProt Q07869). Put plainly: ATG_PPARa_TRANS: Attagene TRANS-FACTORIAL HepG2 Assay for human Peroxisome Proliferator-activated Receptor alpha (PPARa) (AID 2283001).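 On AC50: potency for gain of reporter signal over DMSO so agonist or activator.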 How it is done:
ATG_TRANS is a cell-based, multiplexed-readout assay that uses HepG2, a human liver cell line, with measurements taken at 24 hours after chemical dosing in a 24-well plate.ATG_PPARa_TRANS is one of 30 assay component(s) measured or calculated from the ATG_TRANS assay. It is designed to make measurements of mRNA induction, a form of inducible reporter, as detected with fluorescence intensity signals by Reverse transcription polymerase chain reaction (RT-PCR) and Capillary electrophoresis technology.Data from the assay component ATG_PPARa_TRANS was analyzed into 1 assay endpoint. This assay endpoint, ATG_PPARa_TRANS, was analyzed in the positive analysis fitting direction relative to DMSO as the negative control and baseline of activity. Using a type of inducible reporter, measures of mRNA for gain-of-signal activity can be used to understand the reporter gene at the transcription factor-level as they relate to the gene PPARA. Furthermore, this assay endpoint can be referred to as a primary readout, because this assay has produced multiple assay endpoints where this one serves a reporter gene function. To generalize the intended target to other relatable targets, this assay endpoint is annotated to the nuclear receptor intended target family, where the subfamily is non-steroidal.
Human liver HepG2 cells are transiently transfected with multiple reporter transcription units (MRTUs) in 6-well plates using FuGene 6 reagent (Roche; 3 ml FuGene/1 mg DNA). The MRTU constructs are regulated by a cis-regulating element (promoter). […] A major difference between the CIS and TRANS system is that in CIS activities of endogenous TFs are measured, whereas the TRANS assay evaluates changes in activities of exogenous, chimeric NR-Gal4 proteins. […] At the end of 24 hour incubation, total RNA was isolated using TriZol reagent (Invitrogen). The isolated RNA is then reverse-transcribed using oligo(dT) primer and Mo-MLV reverse transcriptase (Invitrogen) with DNAse I (Ambion) treatment for 30 min. The one-tenth of the produced cDNA was amplified by PCR using Taq DNA polymerase (Invitrogen) and two reporter sequence-specific primers. The PCR products were fluorescently labeled by primer extension with 6-arboxyfluorescein (6-FAM) 5'-labeled reporter sequence-specific primer (2 min at 95 C, 20 s at 68 C and 10 min at 72 C) and these products were digested with 5U of HpaI (New England Biolabs) for 2h at 37 C. The fragments were purified using Qiaquick PCR columns (Qiagen), analyzed on an ABI 3130xL genetic analyzer (Applied Biosystems) with peak positions identified by using a set of X-rhodamine (ROX)-labeled MapMarker1000 molecular weight standards (BioVentures). The raw capillary electrophoresis data was processed using Attagraph software (Attagene).
As for `Oc1ccc(C2(c3ccc(O)c(C4CCCCC4)c3)CCCCC2)cc1C1CCCCC1`, the outcome was inactive.

With `CC1=CCC(=O)O1`, the molecule was classed as inactive.

For the molecule `NCC(F)(F)C(F)(F)C(F)(F)C(F)(F)C(F)(F)C(F)(F)F`, the call was inactive.

`CC(C)CCCC(C)CCO` (stereo not given): the result was inactive.

On to `FC(F)(F)C(F)(F)C(F)(F)C(F)(F)C(F)(F)C(F)(F)CC[Si](Cl)(Cl)Cl`, for which the call was inactive.

The AC50 is the concentration giving half of the maximal activity seen. With `CCCCCCCC/C=C\CCCCCCCC(=O)OCC(O)CO` (stereo not given), the AC50 was 27.7 µM (active).

In the case of `C=C(C)CCCC`, the call was inactive.

As for `O=C1c2c(O)ccc(Nc3ccc(CCO)cc3)c2C(=O)c2c([N+](=O)[O-])ccc(O)c21`, the molecule was called inactive.

As for `O=C(O)C(F)(F)C(F)(F)C(F)(F)OC(F)(C(F)(F)F)C(F)(F)F`, the AC50 is 24.6 µM (active).

For `OCC(O)CC(F)(F)C(F)(F)C(F)(F)C(F)(F)C(F)(F)C(F)(F)C(F)(F)C(F)(F)F` (stereo not given), the molecule was classed as inactive.

In the case of `O=C1c2ccccc2C(=O)c2c(Cl)cccc21`, the result was inactive.

With `CC(C)OC=O`, the outcome was inactive.

Take `C[Si](Cl)(Cl)CCC(F)(F)C(F)(F)C(F)(F)C(F)(F)C(F)(F)C(F)(F)F`: the outcome was inactive.

On to `CCCCCC/C=C/CCCCCCCC(=O)O`, for which the AC50 is 37.6 µM (active).

For `O=C(O)C(F)(F)C(F)(F)C(F)(F)C(F)(F)C(F)(F)C(F)(F)C(F)F`, the half-maximal activity concentration (AC50) is 6.55 µM (active).

For `Cc1ccc(O)c(-n2nc3ccccc3n2)c1`, the molecule was classed as inactive.

As for `Cc1cc(C)c(O)c(C(C)(C)C)c1`, the molecule was called inactive.

Turning to `CCN(CC)c1ccc(N=Nc2ccccc2)cc1`, the molecule was called inactive.

In the case of `NCC(F)(F)C(F)(F)C(F)(F)C(F)(F)C(F)(F)C(F)(F)C(F)(F)C(F)(F)F`, the molecule was classed as inactive.

Regarding `C=CC(=O)OCC(F)(F)C(F)(F)C(F)(F)C(F)(F)C(F)(F)C(F)(F)C(F)(F)C(F)F`, the molecule was classed as inactive.

Consider `O=S(=O)(OCC(F)(F)F)C(F)(F)C(F)(F)C(F)(F)C(F)(F)F`, for which the molecule was classed as inactive.

With `Nc1cccnc1N`, the molecule was classed as inactive.

With `C=CC(=O)OCC(F)(F)C(F)(F)C(F)(F)COC(=O)C=C`, the molecule was classed as inactive.

On to `OC(O)C(F)(F)C(F)(F)F`, for which the molecule was called inactive.

On to `CC(=O)C=O`, for which the outcome was inactive.

On to `NC(=O)C(F)(F)C(F)(F)C(F)(F)C(F)(F)C(F)(F)C(F)(F)C(F)(F)F`, for which the AC50 was 86.9 µM (active).

Regarding `CCCCCCCCCCCCCCCCC`, the molecule was called inactive.

For the molecule `CC(C)OC(=O)COc1ccc(Cl)cc1Cl`, the outcome was inactive.

Consider `CO[Si](C)(CCC(F)(F)C(F)(F)C(F)(F)C(F)(F)C(F)(F)C(F)(F)F)OC`, for which the call was inactive.

For `CC(C)Nc1ccc(NC(C)C)c2c1C(=O)c1ccccc1C2=O`, the molecule was classed as inactive.

Consider `F[Si-2](F)(F)(F)(F)F`, for which the outcome was inactive.

Consider `CC(=O)c1ccccc1N`, for which the molecule was called inactive.

In the case of `NC(=O)C(F)(F)C(F)(F)C(F)(F)F`, the result was inactive.

Turning to `C[Si](C)O[Si](C)C`, the molecule was classed as inactive.

On to `O=S(=O)(O)CCC(F)(F)C(F)(F)C(F)(F)C(F)(F)C(F)(F)C(F)(F)C(F)(F)C(F)(F)F`, for which the molecule was called inactive.

For the molecule `CC(C)C(=O)OCc1ccccc1`, the molecule was called inactive.

For the molecule `C#CC(O)CCC` (stereo not given), the molecule was classed as inactive.

Take `c1ccc(C[P+](c2ccccc2)(c2ccccc2)c2ccccc2)cc1`: the call was inactive.

Regarding `CCC/C=C/CO`, the call was inactive.

Regarding `CCCCOC(=O)C(C)O` (stereo not given), the molecule was called inactive.
